Test results: PubChem BioAssay (NCI)
Values joined by “and” are separate entries in the source; they are usually repeats but may differ in a detail not shown here. Equal values may be shown once. The panel holds about 83,000 compounds, 20% with a hit somewhere; the sample as a whole holds those more often.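 Compound tested at a single concentration for 48 hours in 96-well plates; a percent growth value below 10 was scored as active.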 A number with no mark means an inactive call. Active and inactive are the calls of the source.

Test system: MDA-MB-468 breast
Assay: NCI-60 one-dose screen, 48 h (100 = growth as untreated, 0 = no growth, -100 = all killed)
Conditions: 10 µM unless noted

Structure (SMILES) | growth
c1cc2c(c3c1CCNC3)OCO2 | 87.4%
CC[C@H](C)[C@H](NC(=O)CN(C)C)C(=O)N(C)[C@H](C[C@@H](OC(C)=O)c1nc(C(=O)NC23CC(C(=O)OC)(C2)C3)cs1)C(C)C | -14.9% (active)
C[C@@H]1C[C@H]2C(=O)O[C@@H](C)C(NC(=O)[C@H](Cc3cc(F)cc(F)c3)NC(=O)Nc3ccc(OS(=O)(=O)F)cc3)C(=O)N3CCC[C@H]3C(=O)N3CCO[C@H](C)[C@H]3C(=O)N[C@@H](CO)C(=O)N2C1 (stereo partly specified) | -7.29% (active)
COc1ccc([As]=[As]c2ccc(OC)c(NCS(=O)(=O)O)c2)cc1NCS(=O)(=O)O (stereo unspecified) | -54.2% (active)
COc1cc(C)c(-c2ccc(OC)c(=O)cc2C)c(OC)c1OC | 33.8% and 77.1%
O=C1C=C(N2CC2)c2ccccc2C1=O | 24.6%
